The record followed here is ChEMBL document CHEMBL1961873, “Compounds: GSK PKIS; Assays: Nanosyn kinase panel” (2012).

Experiment [1] has as its target T1, Aurora kinase A (Homo sapiens) (UniProt O14965).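 Also: values are mean percent inhibition.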
T1 sequence (whole entry): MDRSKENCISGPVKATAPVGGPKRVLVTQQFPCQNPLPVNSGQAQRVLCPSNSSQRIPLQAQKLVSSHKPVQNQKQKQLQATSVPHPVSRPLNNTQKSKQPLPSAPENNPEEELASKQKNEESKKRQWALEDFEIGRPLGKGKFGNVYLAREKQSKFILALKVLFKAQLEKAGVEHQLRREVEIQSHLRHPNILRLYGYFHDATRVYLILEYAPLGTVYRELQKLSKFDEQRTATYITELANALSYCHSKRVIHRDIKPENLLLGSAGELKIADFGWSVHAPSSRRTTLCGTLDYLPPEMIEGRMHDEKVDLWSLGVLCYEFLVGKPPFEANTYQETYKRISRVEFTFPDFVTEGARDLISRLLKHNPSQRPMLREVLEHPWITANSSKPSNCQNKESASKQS
To be noted: at 1 µM.

Experiment [2] addresses Aurora kinase B (Homo sapiens) (UniProt Q96GD4). The note with it: at 0.1 µM.
For experiment [3] the target is unchanged. The note with it: at 1 µM.
For experiment [4], the target named is T2, Aurora kinase C (Homo sapiens) (UniProt Q9UQB9).
T2 sequence (whole entry): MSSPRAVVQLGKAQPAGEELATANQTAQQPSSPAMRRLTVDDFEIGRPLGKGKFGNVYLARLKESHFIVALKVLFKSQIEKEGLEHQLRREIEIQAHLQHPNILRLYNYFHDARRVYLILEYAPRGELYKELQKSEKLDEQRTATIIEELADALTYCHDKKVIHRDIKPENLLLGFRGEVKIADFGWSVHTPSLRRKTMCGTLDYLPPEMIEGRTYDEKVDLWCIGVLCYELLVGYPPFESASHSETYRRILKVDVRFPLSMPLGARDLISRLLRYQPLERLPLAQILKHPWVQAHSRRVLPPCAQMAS
The note with it: at 0.1 µM.

In experiment [5] the target is T2, Aurora kinase C (Homo sapiens). To be noted: at 1 µM.
Experiment [6] deals with Serine/threonine-protein kinase 10 (Homo sapiens) (UniProt O94804). The note with it: at 0.1 µM.
Chain of Serine/threonine-protein kinase 10 (Homo sapiens) (O94804 whole entry, looked up): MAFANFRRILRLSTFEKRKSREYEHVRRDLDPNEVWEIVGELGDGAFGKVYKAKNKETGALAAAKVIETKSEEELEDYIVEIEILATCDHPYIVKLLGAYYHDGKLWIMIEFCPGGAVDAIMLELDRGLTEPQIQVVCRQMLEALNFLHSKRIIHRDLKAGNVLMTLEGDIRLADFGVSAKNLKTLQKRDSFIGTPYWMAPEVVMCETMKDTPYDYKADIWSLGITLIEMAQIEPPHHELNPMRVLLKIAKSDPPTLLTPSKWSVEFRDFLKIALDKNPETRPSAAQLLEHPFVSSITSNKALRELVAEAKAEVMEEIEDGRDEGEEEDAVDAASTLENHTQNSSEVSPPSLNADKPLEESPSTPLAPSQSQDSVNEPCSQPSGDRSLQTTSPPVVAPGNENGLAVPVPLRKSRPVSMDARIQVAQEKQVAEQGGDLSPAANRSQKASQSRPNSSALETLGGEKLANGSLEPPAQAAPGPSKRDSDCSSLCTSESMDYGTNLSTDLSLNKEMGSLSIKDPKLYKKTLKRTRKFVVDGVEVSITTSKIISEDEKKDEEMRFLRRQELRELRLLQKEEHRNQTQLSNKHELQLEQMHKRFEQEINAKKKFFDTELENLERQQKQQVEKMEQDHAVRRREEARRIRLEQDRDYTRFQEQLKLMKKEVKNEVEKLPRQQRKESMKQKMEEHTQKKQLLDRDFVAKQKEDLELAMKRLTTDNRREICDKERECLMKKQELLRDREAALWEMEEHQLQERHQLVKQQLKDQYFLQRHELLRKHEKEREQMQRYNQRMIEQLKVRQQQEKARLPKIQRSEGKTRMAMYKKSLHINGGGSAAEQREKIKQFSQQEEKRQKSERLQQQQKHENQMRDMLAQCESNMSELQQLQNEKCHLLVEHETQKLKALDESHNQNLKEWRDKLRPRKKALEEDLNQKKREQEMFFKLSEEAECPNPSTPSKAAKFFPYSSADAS
For experiment [7] the target is unchanged. To be noted: at 1 µM.
For experiment [8], the target named is T3, Mitogen-activated protein kinase kinase kinase kinase 2 (Homo sapiens) (UniProt Q12851).
T3 sequence (whole entry): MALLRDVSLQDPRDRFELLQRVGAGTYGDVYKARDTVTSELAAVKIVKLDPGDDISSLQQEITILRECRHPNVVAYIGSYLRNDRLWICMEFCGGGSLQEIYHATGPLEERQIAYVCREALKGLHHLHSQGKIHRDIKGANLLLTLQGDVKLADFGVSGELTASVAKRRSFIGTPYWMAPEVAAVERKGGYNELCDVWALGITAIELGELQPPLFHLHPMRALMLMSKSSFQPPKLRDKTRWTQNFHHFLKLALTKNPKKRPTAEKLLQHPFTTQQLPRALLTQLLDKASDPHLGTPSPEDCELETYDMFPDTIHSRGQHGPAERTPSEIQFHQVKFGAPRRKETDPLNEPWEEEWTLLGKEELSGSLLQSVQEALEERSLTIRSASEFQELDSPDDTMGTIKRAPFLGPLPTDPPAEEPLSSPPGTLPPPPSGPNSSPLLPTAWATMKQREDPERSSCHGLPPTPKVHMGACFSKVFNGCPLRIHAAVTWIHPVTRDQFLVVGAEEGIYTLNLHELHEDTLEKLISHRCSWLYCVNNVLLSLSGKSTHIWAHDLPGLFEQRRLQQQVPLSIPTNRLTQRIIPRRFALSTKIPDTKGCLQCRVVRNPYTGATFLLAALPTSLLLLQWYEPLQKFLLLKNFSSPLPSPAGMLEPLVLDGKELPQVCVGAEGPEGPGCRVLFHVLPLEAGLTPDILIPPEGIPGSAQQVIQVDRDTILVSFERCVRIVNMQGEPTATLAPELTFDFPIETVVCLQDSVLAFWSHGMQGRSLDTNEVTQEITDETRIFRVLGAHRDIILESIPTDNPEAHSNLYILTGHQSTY
To be noted: at 0.1 µM.

Experiment [9] addresses T3, Mitogen-activated protein kinase kinase kinase kinase 2 (Homo sapiens). To be noted: at 1 µM.
Experiment [10] addresses Mitogen-activated protein kinase kinase kinase kinase 4 (Homo sapiens) (UniProt O95819). To be noted: at 0.1 µM.
Experiment [11] shares this target. To be noted: at 1 µM.
The target in experiment [12] is Dual specificity mitogen-activated protein kinase kinase 1 (Homo sapiens) (UniProt Q02750). The note with it: at 0.1 µM.
Chain of Dual specificity mitogen-activated protein kinase kinase 1 (Homo sapiens) (Q02750 whole entry): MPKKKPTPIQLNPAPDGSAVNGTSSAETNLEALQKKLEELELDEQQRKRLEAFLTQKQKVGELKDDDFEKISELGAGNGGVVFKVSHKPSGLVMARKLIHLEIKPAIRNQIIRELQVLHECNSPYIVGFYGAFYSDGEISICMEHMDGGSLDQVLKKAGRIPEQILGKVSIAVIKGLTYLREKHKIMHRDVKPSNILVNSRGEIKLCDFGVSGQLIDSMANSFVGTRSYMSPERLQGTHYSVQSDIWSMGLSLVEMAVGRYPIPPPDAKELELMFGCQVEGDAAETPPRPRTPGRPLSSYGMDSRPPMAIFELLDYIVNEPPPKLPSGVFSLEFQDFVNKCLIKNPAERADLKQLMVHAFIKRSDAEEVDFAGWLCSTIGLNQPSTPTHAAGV
The target is the same in experiment [13]. To be noted: at 1 µM.
Experiment [14] deals with Misshapen-like kinase 1 (Homo sapiens) (UniProt Q8N4C8). The note with it: at 0.1 µM.
Chain of Misshapen-like kinase 1 (Homo sapiens) (Q8N4C8 whole entry, looked up): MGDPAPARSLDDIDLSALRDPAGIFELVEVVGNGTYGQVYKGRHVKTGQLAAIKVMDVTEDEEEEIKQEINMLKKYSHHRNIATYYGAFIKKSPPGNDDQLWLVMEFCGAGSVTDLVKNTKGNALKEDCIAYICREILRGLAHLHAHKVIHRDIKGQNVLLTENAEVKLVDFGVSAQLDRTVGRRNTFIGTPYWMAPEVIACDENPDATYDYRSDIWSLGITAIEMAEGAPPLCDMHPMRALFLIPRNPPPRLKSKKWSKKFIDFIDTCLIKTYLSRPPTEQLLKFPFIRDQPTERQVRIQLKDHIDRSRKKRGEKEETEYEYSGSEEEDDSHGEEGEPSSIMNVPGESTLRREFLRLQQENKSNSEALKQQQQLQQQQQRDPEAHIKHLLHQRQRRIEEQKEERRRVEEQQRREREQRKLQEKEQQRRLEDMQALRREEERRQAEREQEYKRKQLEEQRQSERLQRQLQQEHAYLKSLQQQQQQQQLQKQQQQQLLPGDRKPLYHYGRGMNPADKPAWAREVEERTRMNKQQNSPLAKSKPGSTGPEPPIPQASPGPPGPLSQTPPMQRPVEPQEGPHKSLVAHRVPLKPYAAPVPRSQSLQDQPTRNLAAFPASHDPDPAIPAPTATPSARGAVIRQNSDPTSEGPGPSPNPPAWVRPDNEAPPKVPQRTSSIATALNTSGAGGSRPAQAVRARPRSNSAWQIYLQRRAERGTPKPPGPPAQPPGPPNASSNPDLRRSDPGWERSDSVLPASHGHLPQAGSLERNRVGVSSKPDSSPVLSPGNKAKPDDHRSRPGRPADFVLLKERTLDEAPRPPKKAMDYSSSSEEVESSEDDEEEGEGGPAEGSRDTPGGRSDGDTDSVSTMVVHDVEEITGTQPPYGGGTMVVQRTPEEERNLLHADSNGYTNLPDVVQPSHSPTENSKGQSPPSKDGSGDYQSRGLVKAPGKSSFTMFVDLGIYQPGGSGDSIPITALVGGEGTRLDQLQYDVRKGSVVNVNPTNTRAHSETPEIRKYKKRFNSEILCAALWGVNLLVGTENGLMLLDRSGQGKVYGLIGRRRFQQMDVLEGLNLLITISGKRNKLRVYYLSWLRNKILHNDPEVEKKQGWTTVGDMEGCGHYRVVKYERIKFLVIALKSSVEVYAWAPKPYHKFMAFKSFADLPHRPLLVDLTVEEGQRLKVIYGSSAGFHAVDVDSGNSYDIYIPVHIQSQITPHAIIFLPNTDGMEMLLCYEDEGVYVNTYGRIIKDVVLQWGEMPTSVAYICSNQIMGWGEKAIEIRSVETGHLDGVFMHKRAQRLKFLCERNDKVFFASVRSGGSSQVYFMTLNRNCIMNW
The target is the same in experiment [15]. To be noted: at 1 µM.
Experiment [16] deals with T4, Serine/threonine-protein kinase 4 (Homo sapiens) (UniProt Q13043).
T4 sequence (whole entry): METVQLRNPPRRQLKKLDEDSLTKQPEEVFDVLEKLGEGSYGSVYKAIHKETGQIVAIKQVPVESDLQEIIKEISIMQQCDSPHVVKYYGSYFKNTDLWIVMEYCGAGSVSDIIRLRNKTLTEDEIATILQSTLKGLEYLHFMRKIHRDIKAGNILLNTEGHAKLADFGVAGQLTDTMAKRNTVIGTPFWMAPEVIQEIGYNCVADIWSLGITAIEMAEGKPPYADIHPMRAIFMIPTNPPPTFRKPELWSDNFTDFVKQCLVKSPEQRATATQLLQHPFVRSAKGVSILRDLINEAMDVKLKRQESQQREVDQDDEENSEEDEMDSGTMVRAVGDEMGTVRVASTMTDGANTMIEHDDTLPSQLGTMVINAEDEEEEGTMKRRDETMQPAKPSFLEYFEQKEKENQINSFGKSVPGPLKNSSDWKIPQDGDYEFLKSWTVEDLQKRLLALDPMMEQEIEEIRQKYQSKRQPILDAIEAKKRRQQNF
To be noted: at 0.1 µM.

Experiment [17] has as its target T4, Serine/threonine-protein kinase 4 (Homo sapiens). The note with it: at 1 µM.
The target of experiment [18] is T5, Serine/threonine-protein kinase 3 (Homo sapiens) (UniProt Q13188).
T5 sequence (whole entry): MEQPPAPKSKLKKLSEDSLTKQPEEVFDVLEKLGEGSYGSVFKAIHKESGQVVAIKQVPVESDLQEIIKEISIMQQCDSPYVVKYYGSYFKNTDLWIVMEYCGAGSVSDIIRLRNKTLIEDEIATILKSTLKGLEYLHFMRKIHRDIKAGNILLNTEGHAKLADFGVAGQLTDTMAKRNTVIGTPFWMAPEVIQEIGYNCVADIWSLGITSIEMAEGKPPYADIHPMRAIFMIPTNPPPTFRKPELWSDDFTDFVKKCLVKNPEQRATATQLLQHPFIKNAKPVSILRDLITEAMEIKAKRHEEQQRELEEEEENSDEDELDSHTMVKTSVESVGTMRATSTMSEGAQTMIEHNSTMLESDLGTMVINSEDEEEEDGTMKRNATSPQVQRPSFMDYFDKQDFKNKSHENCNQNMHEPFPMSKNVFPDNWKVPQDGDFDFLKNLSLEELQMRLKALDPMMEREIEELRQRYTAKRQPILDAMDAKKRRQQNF
To be noted: at 0.1 µM.

For experiment [19], the target named is T5, Serine/threonine-protein kinase 3 (Homo sapiens). To be noted: at 1 µM.
Experiment [20] deals with Serine/threonine-protein kinase 26 (Homo sapiens) (UniProt Q9P289). To be noted: at 0.1 µM.
Chain of Serine/threonine-protein kinase 26 (Homo sapiens) (Q9P289 2-416 limits assumed): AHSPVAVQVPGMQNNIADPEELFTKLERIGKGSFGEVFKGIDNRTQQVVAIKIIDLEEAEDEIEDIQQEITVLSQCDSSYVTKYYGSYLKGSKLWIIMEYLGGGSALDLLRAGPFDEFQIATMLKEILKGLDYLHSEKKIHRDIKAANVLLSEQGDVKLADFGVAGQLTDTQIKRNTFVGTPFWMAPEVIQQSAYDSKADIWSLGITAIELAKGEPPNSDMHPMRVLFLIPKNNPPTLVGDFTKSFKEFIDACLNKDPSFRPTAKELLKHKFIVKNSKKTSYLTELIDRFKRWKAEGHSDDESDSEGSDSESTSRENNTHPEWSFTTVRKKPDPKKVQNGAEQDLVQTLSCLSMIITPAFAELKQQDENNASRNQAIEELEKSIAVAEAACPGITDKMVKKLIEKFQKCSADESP

Chain of Aurora kinase B (Homo sapiens) (Q96GD4 whole entry): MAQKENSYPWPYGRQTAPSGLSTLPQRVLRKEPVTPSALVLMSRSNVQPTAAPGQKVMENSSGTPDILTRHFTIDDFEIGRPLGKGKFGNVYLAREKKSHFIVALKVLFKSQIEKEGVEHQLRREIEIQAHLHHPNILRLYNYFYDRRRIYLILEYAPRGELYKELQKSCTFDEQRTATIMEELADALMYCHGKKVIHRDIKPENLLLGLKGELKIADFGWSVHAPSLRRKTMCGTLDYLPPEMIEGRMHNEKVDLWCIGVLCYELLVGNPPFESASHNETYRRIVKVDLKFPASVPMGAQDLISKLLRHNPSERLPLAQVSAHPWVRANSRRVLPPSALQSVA
Chain of Mitogen-activated protein kinase kinase kinase kinase 4 (Homo sapiens) (O95819 2-1239 limits assumed): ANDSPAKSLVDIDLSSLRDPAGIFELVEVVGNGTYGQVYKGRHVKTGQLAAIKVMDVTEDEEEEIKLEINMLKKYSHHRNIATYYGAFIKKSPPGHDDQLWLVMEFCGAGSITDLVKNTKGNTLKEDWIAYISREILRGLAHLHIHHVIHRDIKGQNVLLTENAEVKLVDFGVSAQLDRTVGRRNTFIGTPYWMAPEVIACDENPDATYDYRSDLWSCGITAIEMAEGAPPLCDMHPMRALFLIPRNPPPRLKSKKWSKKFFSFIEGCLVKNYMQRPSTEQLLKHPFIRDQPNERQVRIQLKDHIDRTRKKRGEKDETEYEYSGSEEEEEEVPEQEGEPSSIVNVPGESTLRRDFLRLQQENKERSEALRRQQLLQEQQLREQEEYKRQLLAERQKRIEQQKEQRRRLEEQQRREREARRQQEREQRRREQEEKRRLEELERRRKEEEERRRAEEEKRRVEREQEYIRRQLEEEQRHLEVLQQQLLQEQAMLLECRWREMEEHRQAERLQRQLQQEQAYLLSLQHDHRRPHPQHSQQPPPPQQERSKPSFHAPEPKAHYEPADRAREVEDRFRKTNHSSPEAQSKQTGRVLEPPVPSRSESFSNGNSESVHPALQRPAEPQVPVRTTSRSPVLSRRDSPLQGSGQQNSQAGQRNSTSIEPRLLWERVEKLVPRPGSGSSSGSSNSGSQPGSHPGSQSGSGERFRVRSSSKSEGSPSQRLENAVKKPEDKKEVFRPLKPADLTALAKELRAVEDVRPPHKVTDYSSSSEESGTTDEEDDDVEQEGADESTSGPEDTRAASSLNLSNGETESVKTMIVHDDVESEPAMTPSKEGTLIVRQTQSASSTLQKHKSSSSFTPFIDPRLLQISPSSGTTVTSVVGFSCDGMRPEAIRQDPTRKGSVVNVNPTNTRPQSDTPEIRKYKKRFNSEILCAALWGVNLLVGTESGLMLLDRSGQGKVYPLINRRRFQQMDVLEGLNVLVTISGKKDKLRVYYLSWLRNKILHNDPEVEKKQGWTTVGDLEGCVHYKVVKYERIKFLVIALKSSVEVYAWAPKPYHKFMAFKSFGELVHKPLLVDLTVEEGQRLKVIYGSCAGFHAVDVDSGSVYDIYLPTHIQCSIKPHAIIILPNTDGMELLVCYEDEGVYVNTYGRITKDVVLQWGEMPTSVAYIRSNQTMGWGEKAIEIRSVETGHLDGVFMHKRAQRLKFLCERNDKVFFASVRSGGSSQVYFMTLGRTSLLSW

As usually defined, the inhibition is the relative decrease from the control value, in per cent. As to `NS(=O)(=O)c1cccc(-c2ccc3c(NC(=O)C4CC4)n[nH]c3c2)c1`, the inhibition is 14.4% in experiment [1]; 1.82% in [2]; 1.24% in experiment [3]; -1.44% in [4]; 2.43% in [5]; 1.33% in [6]. The inhibition in [7] is 7.09%; in [8], 2.11%; in experiment [9], 7.37%; in experiment [10], 1.63%; in experiment [11], 10%; in experiment [12], -1.43%. For the same compound, the inhibition in [13] was 2.83%; in [14] it was 1.11%; in [15] it was 8.09%; in [16] it was -3.97%; in experiment [17] it was -4.72%; in [18], -3.79%. The results for the inhibition in experiment [19] and in [20] were -2.35% and 0%, respectively.

With `O=C1NC(=O)C(c2ccccc2Cl)=C1Nc1cccc(O)c1`, the inhibition in experiment [1] came to 11.6%; in [2], 2.88%; in experiment [3], 7.74%; in [4], 1.84%; in [5], 7.14%; in experiment [6] it was 8.75%. Further, the inhibition in [7] is 49.3%; in experiment [8], 1.12%; in experiment [9], 2.09%; in [10] it was 3.71%; in [11], 6.87%; in experiment [12], 1.44%. The inhibition was 1.89% in [13]; 3.8% in experiment [14]; 5.96% in experiment [15]; 7.3% in experiment [16]; 27.2% in [17]; 7.12% in experiment [18]. Moreover, the inhibition was 22.5% in experiment [19] and -0.62% in experiment [20].

Regarding `Nc1ncnc2occ(-c3ccc(NC(=O)Nc4cc(C(F)(F)F)cc(C(F)(F)F)c4)cc3)c12`, the inhibition came to 46% in [1]; 10.6% in [2]; 44.5% in experiment [3]; 1.5% in [4]; 79.7% in experiment [5]; 9.76% in [6]. The inhibition in experiment [7] was determined as 29%; in experiment [8], 15.7%; in experiment [9], 48.9%; in [10] it was 2.54%; in experiment [11], 5.19%; in [12] it was 0.93%. The inhibition in [13] was 3.12%; in experiment [14] it was 5.87%; in experiment [15] it was -1.47%; in [16] it was 3.59%; in experiment [17] it was 6.92%; in experiment [18], 4.8%. For the same compound, the values for the inhibition in experiment [19] and in experiment [20] were 5.55% and -0.71%, respectively.

Take `Cn1cc(C=C2C(=O)Nc3cccnc32)c2ccccc21`: the inhibition in [1] came to 57%; in experiment [2], 7.66%; in experiment [3] it was 55.1%; in [4] it was 5.21%; in experiment [5] it was 62.6%; in experiment [6] it was 3.81%. For the same compound, the inhibition in experiment [7] worked out at 12%; in experiment [8], 2.96%; in experiment [9], 17.9%; in [10] it was 6.66%; in experiment [11], 29%; in experiment [12], 2.69%. Also, the inhibition in [13] is 7.29%; in [14], 7.13%; in [15] it was 23.6%; in [16], 13.7%; in experiment [17], 47.9%; in experiment [18] it was 10.5%. Also, the inhibition in experiment [19] amounted to 33.8%; in [20], 1.41%.

Consider `N#Cc1c(NC(=O)c2cccc3ccccc23)sc2c1CCCC2`, for which the inhibition in experiment [1] came to 5.29%; in [2], 1.03%; in experiment [3] it was 3.57%; in [4] it was 1.03%; in [5], 2.63%; in experiment [6] it was 3.84%. Besides, the inhibition in [7] came out at 5.96%; in experiment [8] it was 1.92%; in experiment [9], 4.41%; in experiment [10] it was 3.89%; in experiment [11], 13.8%; in [12] it was 3.76%. The inhibition in experiment [13] amounted to 3.46%; in experiment [14] it was 5.15%; in experiment [15], 11.1%; in [16], 3.4%; in experiment [17] it was 4.3%; in experiment [18], 2.39%. Also, the figures for the inhibition in experiment [19] and in [20] were 3.8% and -1.1%, respectively.

For the compound `Nc1ncnc2occ(-c3ccc(NC(=O)Nc4cccc(C(F)(F)F)c4)cc3)c12`, the inhibition in experiment [1] turned out to be 60.4%; in experiment [2], 30.7%; in experiment [3], 66.7%; in [4], 42.5%; in [5], 88.8%; in experiment [6], 26.4%. The inhibition in experiment [7] is 67.9%; in experiment [8], 28.7%; in experiment [9], 59.2%; in experiment [10], 2.65%; in experiment [11], 12.3%; in [12], 4.53%. Moreover, the inhibition turned out to be 4.91% in experiment [13]; 3.8% in [14]; 8.17% in experiment [15]; 5.73% in [16]; 15.6% in [17]; 5.7% in experiment [18]. Besides, the figures for the inhibition in experiment [19] and in experiment [20] were 13.3% and -2.6%, respectively.

For the compound `CCn1c(-c2nonc2N)nc2c(N3CCCC3)nccc21`, the inhibition in experiment [1] was 2.53%; in experiment [2], -1.12%; in experiment [3] it was 5.43%; in experiment [4], 0.17%; in [5], -2.42%; in experiment [6], -0.24%. In addition, the inhibition in experiment [7] was 2.42%; in experiment [8] it was 1.22%; in experiment [9], 4.2%; in [10], 0.97%; in experiment [11], 2.78%; in experiment [12] it was -2.28%. Moreover, the inhibition in experiment [13] was -2.11%; in experiment [14], 0.71%; in experiment [15] it was 2.4%; in experiment [16], -1.49%; in experiment [17], -1.2%; in [18], -2.05%. The values for the inhibition in experiment [19] and in experiment [20] were 0.3% and 0.47%, respectively.
